Tau fibril FP: inhibitors of human tau fibril formation | P10636 | K18 P301L tau heparin fibrillization, Alexa594 FP, 6 h | Potency, µM (highest dose often 57.7 µM), usual class: inhibitors | 0.39% of 280,000 active | AID 1468; note: nearly all actives have a fitted effect of over 55% in size
Target sequence (P10636 561-689 P618L limits assumed): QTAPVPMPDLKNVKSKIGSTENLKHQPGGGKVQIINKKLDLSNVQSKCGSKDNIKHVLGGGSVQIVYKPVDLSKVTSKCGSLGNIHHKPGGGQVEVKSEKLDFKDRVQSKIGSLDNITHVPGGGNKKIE
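Heparin (20 uM) drove fibril formation of recombinant tau K18 P301L, 15 uM unlabeled with 0.24 uM Alexa 594 label, for 6 hr at 37 C in 100 mM sodium acetate pH 7. Fluorescence polarization (555/632 nm) read 1 hr after 30 uM ThT.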
Sfp PPTase inh: Sfp phosphopantetheinyl transferase inhibition. AID 1490. Biochemical Sfp PPTase activity, qHTS. 3.5% of 310,000 active. Potency, µM, most hits filed as inhibitors. Q9F4F7;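 note: the enzyme is Sfp with the accession as filed and its product quenches rhodamine fluorescence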
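Fluorescence-quenching assay with 15 nM Sfp, 5 uM rhodamine-CoA and 12.5 uM BHQ-2-labelled ybbR peptide in pH 7.6 Hepes/MgCl2 buffer. Enzyme was pre-incubated with compound for 15 min at room temperature. Rate was taken from the 30-min fluorescence change (525/598 nm).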
PLK1 PBD inh: PLK1 (human) polo-box domain binding inhibition. P53350. Plk1 PBD binding of FITC phosphopeptide, fluorescence polarization. Potency, µM, usual class: inhibitors. 2.8% of 360,000 active. AID 720504; note: series mostly up to about 57 µM; nearly all actives have a fitted effect of over 65% in size
VDR inhibitor: blocks the human vitamin D receptor | VDR-SRC2-3 peptide fluorescence polarization, 2 h | Potency, µM, actives largely listed as inhibitors | 0.93% of 400,000 active | AID 504847
Target sequence (P11473 whole entry, looked up): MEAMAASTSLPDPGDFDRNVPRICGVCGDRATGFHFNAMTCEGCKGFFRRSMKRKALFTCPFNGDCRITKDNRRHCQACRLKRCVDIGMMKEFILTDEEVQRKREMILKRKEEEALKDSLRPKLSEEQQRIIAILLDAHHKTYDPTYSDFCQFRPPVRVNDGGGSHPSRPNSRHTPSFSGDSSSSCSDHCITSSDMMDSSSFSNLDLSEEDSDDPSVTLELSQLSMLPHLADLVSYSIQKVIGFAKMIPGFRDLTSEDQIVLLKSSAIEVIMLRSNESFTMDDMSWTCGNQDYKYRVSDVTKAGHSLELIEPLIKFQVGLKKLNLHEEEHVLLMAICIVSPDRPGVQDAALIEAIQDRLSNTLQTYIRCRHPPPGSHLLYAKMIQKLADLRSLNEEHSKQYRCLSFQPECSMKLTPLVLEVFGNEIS
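Measured by FP: displacement of SRC2-3 coactivator peptide from VDR by library compounds, following a two-hour ambient incubation.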
Tau fibril ThT: inhibitors of human tau fibril formation, thioflavin T binding; P10636; recombinant tau K18 P301L, heparin-induced fibrillization, ThT fluorescence; Potency, µM (series often up to 57.4 µM), most hits filed as inhibitors; 2.1% of 270,000 active; AID 1460; note: nearly all actives have a fitted effect of over 55% in size
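ThT emission at 510 nm, taken 1 hr after adding 30 uM dye, quantifies aggregates formed when 20 uM heparin acts on human tau K18 P301L for 6 hr at 37 C.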
Tau fluor cs: counter-screen for tau fibril formation inhibitors; Potency, µM (titrated, usually from 57.7 µM); AID 1463; 0.93% of 280,000 active; tau K18 P301L (four-repeat tau fragment) Alexa594 fluorescence, heparin fibrillization; note: nearly all actives have a fitted effect of over 55% in size
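Human K18 P301L tau (15 uM unlabeled plus 0.24 uM Alexa 594-labeled, final) in 100 mM sodium acetate pH 7 was mixed with compound and 20 uM heparin and incubated 6 hr at 37 C.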
USP1 UbRho: USP1-UAF1 deubiquitinase inhibition validated; Ub-Rhodamine cleavage, fluorescence kinetic read; shares compounds with VDR inhibitor; Potency, µM (top dose mostly 114 µM), usual class: inhibitors; 50% of 50 active
VDR confirm: inhibits human vitamin D receptor, primary hit validation; shares compounds with VDR inhibitor; VDR-coactivator inhibition assay, qHTS confirmation; Potency, µM, usual class: inhibitors; 89% of 840 active; AID 602199
VDR FP: VDR (human) coactivator binding inhibition, fluorescein polarization. AID 602200. VDR-coactivator binding, fluorescein fluorescence polarization. shares compounds with VDR inhibitor. Potency, µM (doses to about 57.1 µM), hits mostly inhibitors. 48% of 840 active
VDR bla: confirmation of human vitamin D receptor inhibitors in reporter cells. shares compounds with VDR inhibitor. VDR beta-lactamase reporter cells, FRET ratio; cells co-treated with VDR agonist LG190178. Potency, µM (titrated, usually from 46.1 µM), most hits filed as inhibitors. 23% of 840 active
VDR viability: counter-screen for vitamin D receptor inhibitors: cytotoxicity; shares compounds with VDR inhibitor; cytotoxicity counter-screen, cell viability, qHTS; Potency, µM (titrated, usually from 48.3 µM), usual class: cytotoxic; 18% of 840 active; AID 602204; note: nearly all actives have a fitted effect of over 75% in size
Each line names hits and unclear results; the compound was inactive in the other large screens (follow-up assays come after a bar, where shown). The list is not random: actives were taken first. Their share in the collection is about 6%. Calls come from the whole dose curve; as a rule, active = well fitted curve in the direction sought with a large enough effect; inconclusive = small, poorly fitted or top-dose-only effect, or another doubt; inactive = no such curve, though single readings can be large; an effect the other way counts as inactive or inconclusive.

CCOc1cc(C(Nc2cc(C)ccn2)c2ccc3cccnc3c2O)ccc1OC (stereo not given)	VDR inhibitor 22µM, Tau fibril ThT inconclusive (no result: Sfp PPTase inh, PLK1 PBD inh) | VDR confirm 7.1 | VDR FP 3.5µM | VDR bla inactive | VDR viability inconclusive
O=S(=O)(Nc1c(S(=O)(=O)c2ccccc2)c2nc3ccccc3nc2n1C1CCCCC1)c1ccccc1	Tau fibril FP inconclusive, PLK1 PBD inh 4.2µM, VDR inhibitor inconclusive, Tau fibril ThT inconclusive | VDR confirm 0.35 | VDR FP 0.35µM | VDR bla inactive | VDR viability inactive
CC(NC(=O)Cn1c(=O)[nH]c2ccsc2c1=O)C12CC3CC(CC(C3)C1)C2 (stereo not given)	none
Oc1cc2c(cc1C(c1ccc(Cl)c(Cl)c1)N1CCCC1)OCO2 (stereo not given)	Sfp PPTase inh inconclusive, PLK1 PBD inh 1.2µM, VDR inhibitor inconclusive | VDR confirm 3.5 | VDR FP 3.5µM | VDR bla inconclusive | VDR viability inactive
CN1CCN(C(c2ccc(F)cc2)c2ccc3cccnc3c2O)CC1 (stereo not given)	PLK1 PBD inh inconclusive (no result: Tau fibril FP, Sfp PPTase inh, Tau fibril ThT, Tau fluor cs)
Cc1ccc(C(O)c2nc3ccccc3n2C(C)C)cc1 (stereo not given)	none
CCOC(=O)c1c(-c2ccccc2)csc1NC(=O)c1cc(-c2cccc(OC)c2)on1	Tau fibril FP inconclusive, VDR inhibitor 79µM, Tau fibril ThT 32µM (no result: Sfp PPTase inh, PLK1 PBD inh) | VDR confirm 22 | VDR FP 16µM | VDR bla inactive | VDR viability inactive
Cc1ccc(/C=N/Nc2nncc(-c3ccccc3)n2)o1	Tau fibril ThT inconclusive
O=C1/C(=C/c2cccc([N+](=O)[O-])c2)CCc2ccccc21	VDR inhibitor inconclusive, Tau fibril ThT 25µM, Tau fluor cs inconclusive | VDR confirm 13 | VDR FP 25µM | VDR bla inconclusive | VDR viability inconclusive
COc1ccc(C(=O)/C=C/c2ccccc2F)c(OC(=O)c2ccc([N+](=O)[O-])cc2)c1	VDR inhibitor inconclusive, Tau fibril ThT inconclusive, Tau fluor cs inconclusive | VDR confirm inconclusive | VDR FP 6.3µM | VDR bla inconclusive | VDR viability inactive
Cn1cnc(C(=O)NCc2ccc(CNC(=O)OC(C)(C)C)cc2)c1C(=O)NCc1ccc(CNC(=O)OC(C)(C)C)cc1	none (no result: Tau fibril FP, Sfp PPTase inh, Tau fibril ThT, Tau fluor cs)
CN1CCC2(CC1)N=C(c1ccc(F)cc1)C(=S)N2C(=O)c1ccc(C(C)(C)C)cc1	Sfp PPTase inh 50µM, PLK1 PBD inh 24µM, VDR inhibitor inconclusive, Tau fibril ThT inconclusive | VDR confirm inconclusive | VDR FP inconclusive | VDR bla inconclusive | VDR viability inconclusive
CCOc1cc(/C=C2/C(=O)NN(c3cccc(Cl)c3)C2=O)ccc1O	PLK1 PBD inh inconclusive, VDR inhibitor inconclusive (no result: Tau fibril FP, Tau fibril ThT, Tau fluor cs)
C/C=C/COC(=O)c1[nH]c2c(c1C)C(=O)CC(c1ccc(N(C)C)cc1)C2 (stereo not given)	Tau fibril ThT inconclusive, Tau fluor cs inconclusive
CCOC(=O)c1ccc(NC(=O)c2nc[nH]c2C(=O)N[C@@H](Cc2ccccc2)C(=O)OC(C)(C)C)cc1	Tau fibril FP inconclusive, Tau fibril ThT inconclusive, Tau fluor cs inconclusive
COc1ccc(O)c(-c2c(-c3ccc(Cl)cc3)n[nH]c2C)c1	none
O=S(=O)(c1ccc2nnn(O)c2c1)N1CCOCC1	none (no result: Tau fibril FP, Sfp PPTase inh, Tau fibril ThT, Tau fluor cs)
CN1C(=O)C2C3c4ccccc4C(c4ccccc43)[C@@H]2C1=O (stereo not given in full)	none (no result: Tau fibril FP, Tau fibril ThT, Tau fluor cs)
Cc1ccccc1N1CCN(CC(=O)Nc2ccccc2C(=O)NC2CC2)CC1	none (no result: Tau fibril FP, Sfp PPTase inh, Tau fibril ThT, Tau fluor cs)
O=C(O)COc1ccccc1C(Nc1cccnc1)c1cc(Cl)c2cccnc2c1O (stereo not given)	Tau fibril FP 32µM, Sfp PPTase inh 22µM, PLK1 PBD inh 1.2µM, VDR inhibitor 22µM, Tau fibril ThT 18µM | VDR confirm 13 | VDR FP inconclusive | VDR bla inactive | VDR viability inactive
CC(=O)N(C(C)=O)N1C(=O)C2C3c4ccccc4C(c4ccccc43)C2C1=O (stereo not given)	PLK1 PBD inh inconclusive, VDR inhibitor 35µM, Tau fibril ThT inconclusive | VDR confirm 30 | VDR FP inconclusive | VDR bla inactive | VDR viability inactive
CCOc1ccc(C(Nc2cccnc2)c2cc(Cl)c3cccnc3c2O)cc1 (stereo not given)	Sfp PPTase inh inconclusive, PLK1 PBD inh 4.7µM, VDR inhibitor inconclusive | VDR confirm 7.1 | VDR FP inconclusive | VDR bla inactive | VDR viability inconclusive
COc1ccc(NC(=O)CCc2c(C)nc3c(-c4ccccc4)c(C)nn3c2C)cc1Cl	Tau fibril FP inconclusive (no result: Sfp PPTase inh, PLK1 PBD inh)
O=S(=O)(/N=S1/CC=CCN1S(=O)(=O)c1ccccc1)c1ccccc1 (stereo not given)	Tau fibril FP inconclusive, Sfp PPTase inh 1.4µM, PLK1 PBD inh 1.5µM, VDR inhibitor 3.5µM, Tau fibril ThT inconclusive | VDR confirm 5.3 | VDR FP inconclusive | VDR bla inactive | VDR viability inactive
CN1CCN(c2ncnc3ccc(-c4ccccc4C(F)(F)F)cc23)CC1	Sfp PPTase inh inconclusive (no result: Tau fibril FP, PLK1 PBD inh, Tau fibril ThT, Tau fluor cs)
CCOC(=O)c1c(S(=O)(=O)NCC(=O)N2CCN(c3ccc(F)cc3)CC2)c(C)n(C)c1C	none (no result: Tau fibril FP, Tau fibril ThT, Tau fluor cs)
O=c1[nH]c(/C=C/c2ccc(Cl)cc2Cl)c([N+](=O)[O-])c(=O)[nH]1	VDR inhibitor 18µM (no result: Tau fibril FP, Tau fibril ThT, Tau fluor cs) | VDR confirm 4.7 | VDR FP inconclusive | VDR bla inactive | VDR viability inactive
Cc1ccc(S(=O)(=O)N[C@@H](Cc2ccccc2)C(=O)CCl)cc1	Tau fibril FP inconclusive, PLK1 PBD inh inconclusive, VDR inhibitor 5.6µM, Tau fibril ThT inconclusive | USP1 UbRho 47µM | VDR confirm 9.5 | VDR FP 7.1µM | VDR bla 18µM | VDR viability inconclusive
Cc1nnc(Sc2cc(NCCO)c([N+](=O)[O-])c3nonc23)s1	Tau fibril FP inconclusive, Sfp PPTase inh 6.3µM, PLK1 PBD inh 2.4µM, VDR inhibitor 22µM, Tau fibril ThT 7.9µM, Tau fluor cs inconclusive | VDR confirm 4.2 | VDR FP inconclusive | VDR bla inconclusive | VDR viability inconclusive
CCN(c1ccccc1)S(=O)(=O)c1ccc(NC(=O)c2nc(S(C)(=O)=O)ncc2Cl)cc1	Tau fibril FP inconclusive, Sfp PPTase inh 20µM, PLK1 PBD inh 17µM, VDR inhibitor 40µM, Tau fibril ThT inconclusive | VDR confirm 13 | VDR FP inconclusive | VDR bla inconclusive | VDR viability 16µM

High-throughput results deposited in PubChem by National Center for Advancing Translational Sciences (NCATS).
